# NPC1 prom act: qHTS Assay for NPC1 Promoter Activators; Huh7 NPC1 promoter luciferase reporter, 24 h; Potency, µM (series often up to 9.22 µM), for inactives: top-dose activation, most hits filed as activators; hit rate 2.4% among 320,000; AID 485313, 2010; further: % of control where 0% means no effect; nearly all actives have a fitted effect of over 60% in size
#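 Cells: Huh7 expressing luciferase under the NPC1 promoter, 1500/well. Seeded 2 h, compound added, incubated 24 h at 37 °C. Luciferase reagent, 10 min ambient, then luminescence.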
# Luc counter: Counterscreen for Luciferase (Kinase-Glo TM) Inhibition | Luciferin 4-monooxygenase (Photuris pensylvanica), Q27757 | Kinase-Glo luciferase, ATP luminescence, 8 min | Potency, µM (titrated, usually from 38.3 µM), inactives show at the highest dose activity change, negative = inhibition, actives largely listed as inhibitors | hit rate 0.28% among 200,000 | AID 1379, 2008; further: on the % scale 0 is the no-effect control and ±100 the full control effect; nearly all actives have a fitted effect of over 60% in size
#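 Luminescence was the read-out, taken after 8-minute incubation at ambient temperature. Luciferase turned over luciferin with 10 uM ATP in imidazole pH 7.2 buffer containing KCl, MgCl2, Tween 20 and BSA.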
# ELG1 genotoxic: qHTS screen for small molecules that induce genotoxicity in human embryonic kidney (HEK293T) cells expressing luciferase-tagged ELG1; HEK293T ELG1-luciferase reporter, luminescence, 16 h; Potency, µM (doses to about 46 µM), without a hit: at the highest dose activity change, positive = activation, actives largely listed as activators; hit rate 1.3% among 330,000; AID 504466, 2011; further: % of control where 0% means no effect; nearly all actives have a fitted effect of over 60% in size
#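 Reporter readout depends on ELG1 protein level, which increases with genetic stress. After 16 hr compound exposure at 37 °C, luciferase activity was quantified using ONE-Glo.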
# Rab9 prom act: qHTS Assay for Rab9 Promoter Activators | Huh7 Rab9 promoter-luciferase reporter, luminescence, 24 h | Potency, µM (titrated, usually from 9.22 µM), for the others: at the top dose activation, negative = inhibition, usual class: activators | hit rate 2.8% among 320,000; further: % of control where 0% means no effect; nearly all actives have a fitted effect of over 60% in size
#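 Luciferase signal after 10 min detection reagent at ambient indicates Rab9 promoter upregulation; stably transfected Huh7 cells were treated 24 h with compound in DMSO at 37 °C, 5% CO2.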
# FLuc counter: qHTS profiling assay for firefly luciferase inhibitor/activator using purifed enzyme and Km concentrations of substrates (counterscreen for miR-21 project). Luciferin 4-monooxygenase (Photinus pyralis), P08659. purified FLuc, Km substrates, luminescence inhibition. Potency, µM (highest dose often 57.5 µM), for the others: at the top dose activity change, negative = inhibition, hits mostly inhibitors. hit rate 6.9% among 360,000. AID 588342, 2011;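 further: plate controls were vehicle for no effect and reference inhibitor for full effect; nearly all actives have a fitted effect of over 55% in size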
# Target sequence (P08659 whole entry, looked up): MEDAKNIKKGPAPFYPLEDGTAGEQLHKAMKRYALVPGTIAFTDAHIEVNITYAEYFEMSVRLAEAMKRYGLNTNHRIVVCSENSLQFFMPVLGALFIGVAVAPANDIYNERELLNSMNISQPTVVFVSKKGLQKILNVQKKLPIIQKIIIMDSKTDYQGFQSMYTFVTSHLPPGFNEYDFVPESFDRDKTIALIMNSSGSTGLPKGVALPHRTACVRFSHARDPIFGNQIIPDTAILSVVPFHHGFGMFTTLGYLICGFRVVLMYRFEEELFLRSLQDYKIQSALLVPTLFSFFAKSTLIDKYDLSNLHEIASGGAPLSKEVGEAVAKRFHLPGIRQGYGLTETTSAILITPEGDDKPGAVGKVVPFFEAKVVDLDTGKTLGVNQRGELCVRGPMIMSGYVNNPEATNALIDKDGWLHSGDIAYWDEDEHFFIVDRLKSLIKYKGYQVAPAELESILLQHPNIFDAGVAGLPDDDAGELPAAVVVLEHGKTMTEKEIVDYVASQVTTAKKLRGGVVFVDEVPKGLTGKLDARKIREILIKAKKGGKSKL
#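 Purified P. pyralis luciferase, 10 nM final, with Km-level 10 uM D-luciferin and 10 uM ATP in 50 mM Tris acetate pH 7.5, 10 mM Mg acetate, 0.01% Tween-20, 0.05% BSA; 6-point qHTS titration about 60 µM downward; luminescence read.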
# SMN2 splice enh: qHTS Assay for Enhancers of SMN2 Splice Variant Expression; HEK293 SMN2-luciferase splicing reporter, luminescence, 30-36 h; Potency, µM (titrated, usually from 46.1 µM), for the others: top-dose activity change, positive = activation, actives largely listed as activators; hit rate 2.8% among 210,000; further: % of control where 0% means no effect; nearly all actives have a fitted effect of over 55% in size
#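 HEK293 cells carry an SMN2 […]–luciferase reporter in which exon 7 inclusion puts luciferase in frame. Cells were plated 10-12 h before compound addition, then incubated 30-36 h at 37C. ONE-Glo luminescence was read; sodium butyrate at 4.5 mM final served as control.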
# Starred values were filed as active, the others as inactive; ? = inconclusive; · = no result given; [ ] = dose if it differs, or a comment. Shown are actives, neighbours in structure and some others; about 7.5% of the full set was active somewhere. The call rests on the fitted dose curve; in most records, active means well fitted curve in the direction sought with a large enough effect; inconclusive means small, poorly fitted or top-dose-only effect, or another doubt; inactive means no such curve, though single readings can be large; an effect the other way counts as inactive or inconclusive. Potency means the concentration at half of the fitted maximal effect.
SMILES,NPC1 prom act,Luc counter,ELG1 genotoxic,Rab9 prom act,FLuc counter,SMN2 splice enh
CCn1cc(S(=O)(=O)NCCc2ccc(OC)c(OC)c2)cn1,0%,·,-5%,3%,3%,·
Cc1ccc2cc(CCNC(=O)CCCc3ccccc3)c(=O)[nH]c2c1,1%,·,0%,-3%,-1%,·
CCOC(=O)N1CCC(NC(=O)c2ccc3c(c2)N=C(C)c2c(C)ccc(C)c2S3)CC1,-23%,·,8%,-29%,2%,·
CCOc1ccc(S(=O)(=O)N/N=C2/CC(c3ccccc3)Oc3ccccc32)cc1 (stereo not drawn),2%,-3%,8%,0%,21µM*,?
O=C(O)c1cc(C2CC2)nc2ccccc12,-2%,-6%,2%,0%,2%,-2%
COc1ccc(-c2noc(-c3ccc4c(c3)OCO4)n2)cc1,0.79µM*,-6%,?,1.1µM*,0.95µM*,8.9µM*
COc1ccc(C2N=C(c3ccccc3)NO2)cc1OC (stereo not drawn),20%,·,?,20%,11µM*,·
CCn1c(SCc2ccc(C(=O)Nc3nccs3)cc2)nnc1-c1ccc(N)cc1,12%,-5%,-5%,0%,17µM*,15%
C=CCNC(=O)NC(=O)COC(=O)CCCSc1nc2ccccc2[nH]1,0%,-1%,-2%,1%,-6%,19%
COc1ccc(/C=C/C(=O)Oc2cccc(/C=N/NC(=O)COc3c(C)cccc3C)c2)cc1,1.6µM*,0%,?,2.8µM*,-14%,?
O=[N+]([O-])c1cc(C2Nc3cccc4cccc(c34)N2)ccc1Cl,?,0%,3%,28%,2%,-1%
O=C(NCc1ccc(-c2nc3ccccc3s2)cc1)c1cc2ccccc2o1,1%,·,12%,2%,?,·
CC1CCC/C(=N/Nc2nc3ccccc3s2)C1 (stereo not drawn),22%,-12%,?,3.5µM*,0.85µM*,11µM*
O=C(Nc1ccc(F)cc1)Nc1ccc(NC(=O)c2ccccc2O)cc1,7%,·,4%,1%,-3%,·
CCC(=O)Nc1cccc(-c2nc3ccccc3o2)c1,10%,4%,11%,24%,?,14%
O=C(O)c1cccc(N/N=C/c2ccc(F)c(F)c2)c1,0.28µM*,0%,?,0.28µM*,0.34µM*,1.1µM*
CCOc1ccc2nc(NC(=O)C(CC)Sc3nc(C)cc(=O)[nH]3)sc2c1 (stereo not drawn),28%,0%,?,?,24µM*,36%
COc1ccc(N/C(C)=C/C(=O)c2ccccc2)cc1,?,-1%,?,2.8µM*,3µM*,13µM*
COC(=O)c1ccc(CN2CCc3ccccc32)cc1,-1%,·,-2%,2%,-16%,·
COc1ccc(NC(=O)NC23CC4(C)CC(C)(CC(C)(C4)C2)C3)cc1OC,-4%,-1%,-1%,0%,7%,6%
C[C@H]1CC2[C@@H]3CCC4=CC(=O)C=C[C@]4(C)[C@@]3(F)[C@@H](O)C[C@]2(C)[C@@]1(O)C(=O)CO (stereo partly drawn),·,0%,·,·,·,6%
O=C(Nc1cccnc1)c1sc2cccc(F)c2c1Cl,?,0%,-3%,?,8.5µM*,?
O=S(=O)(N/N=C\C=C\c1ccccc1)c1ccc(Br)cc1,-3%,-1%,0%,0%,0%,13%
COc1ccc(C2=NOC(Cn3nc(C(=O)O)cc3-c3ccccc3)C2)cc1 (stereo not drawn),-1%,·,-2%,0%,0%,·
COc1ccc(/C=N/NC(=O)c2cccc(C(=O)N/N=C/c3ccc(OC)c(OC)c3)n2)cc1OC,2%,·,-4%,-2%,2%,·
c1csc(-c2nc3c4ccccc4c4ccccc4c3[nH]2)c1,-4%,-4%,-13%,-7%,15µM*,-10%
Cc1ccc2nc(-c3ccc(NC(=O)COC(=O)c4ccc([N+](=O)[O-])o4)cc3)sc2c1,0.4µM*,1%,1.3µM*,0.45µM*,1.3µM*,0.71µM*

# Source: PubChem
